Pf growth 48h – inhibits P. falciparum growth in the first generation, 48 h. P. falciparum luciferase growth in erythrocytes, 48 h. Potency, µM (doses to about 28.7 µM), for the others: at the highest dose activity change, negative = inhibition, most hits filed as inhibitors. 310,000 compounds, 5.9% hits. AID 504832; also: % is scaled to controls: 0 for no effect and ±100 for the full control effect
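Parasite viability was followed by luminescence of a genomically integrated firefly luciferase. Cultures held 0.1% parasitemia at 2% hematocrit (final), incubated under 5% CO2 at 37 C.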
AMA1-RON2 inh – disrupts binding of P. falciparum AMA1 to RON2 | Potency, µM (titrated, usually from 58.2 µM), for the others: at the top dose activity change, negative = inhibition, most hits filed as inhibitors | 360,000 compounds, 0.2% hits | AlphaScreen AMA1-biotinylated RON2 peptide binding;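 also: 0% = vehicle wells and -100% = peptide control; nearly all actives have a fitted effect of over 45% in size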
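AMA1 (3D7) with his tag at 25 nM final met compounds first, then biotinylated RON2 peptide at 25 nM; detection used donor plus acceptor beads, 10 µg/mL apiece, read by AlphaScreen after 30 min at room temperature.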
SARS PLP yeast – blocks SARS-CoV papain-like protease in a yeast assay. S. cerevisiae expressing SARS-CoV PLpro, growth rescue. Potency, µM (titrated, usually from 32.9 µM), for the others: top-dose activity, positive = growth rescue, actives largely listed as activators. 330,000 compounds, 0.19% hits. AID 485353; calls by dose curve; also: 0% is about no effect; nearly all actives have a fitted effect of over 55% in size
Pf growth 96h – inhibits malaria parasite growth, 96 h | P. falciparum luciferase reporter growth, 96 h | 320,000 compounds, 6.9% hits | Potency, µM (doses to about 28.7 µM), inactives show at the highest dose activity change, negative = inhibition, most hits filed as inhibitors; also: % is scaled to controls: 0 for no effect and ±100 for the full control effect
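Readout is luminescence from an integrated firefly luciferase in P. falciparum. Red cells, 2% hematocrit and 0.05% parasitemia final, were cultured with compound through two parasite generations (96 hours) at 37 C, 5% CO2.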
* hit, by the source's call; ? = inconclusive; nt = not tested or not shown; [ ] = another dose, or the depositor's remark. Shown are actives, neighbours in structure and some others; about 9.4% of the full set was active somewhere. Unless noted, calls follow the shape of the dose curve; as a rule, active = well fitted curve in the direction sought with a large enough effect; inconclusive = small, poorly fitted or top-dose-only effect, or another doubt; inactive = no such curve, though single readings can be large; an effect the other way counts as inactive or inconclusive. Potency is read from the fitted curve at half-maximal effect.

SMILES | Pf growth 48h | AMA1-RON2 inh | SARS PLP yeast | Pf growth 96h
Clc1ccc2c(N/N=C/c3ccc(Br)cc3)ccnc2c1 | 0.33µM* | 6%[11.6 µM] | -81% | 1.5µM*
CCc1ccc(NC(=O)C2CCCN(S(=O)(=O)c3ccc4c(c3)CCCN4C(C)=O)C2)cc1 (stereo not given) | ? | -5% | 0% | ?
CC(C)N=c1cc2n(-c3ccc(Cl)cc3)c3ccccc3nc-2cc1Nc1ccc(Cl)cc1 | 2.9µM* | -28% | nt | ?
O=C(NNC1=C(C(=O)C(F)(F)F)CCC1)c1cccc(Cl)c1 | 8% | -5% | -24% | nt
CC1=CC(C)C(CN(CCC[N+](C)(C)C)C(=O)Nc2ccccc2)C(C)C1 (stereo not given) | ? | -10% | 0% | 12µM*
Cc1c(/C(Cc2ccccc2)=N/O)c2ccccc2n1C | ? | -9% | 13% | 10µM*
Cc1cc(/C=N/NC(=O)CC2(C)OCCO2)c(C)n1-c1cc(Cl)cc(Cl)c1 | ? | -2% | 15% | ?
O=C(NCCCc1ccccc1)Nc1cccc(Cl)c1 | ? | 28% | -86% | 11%
CCOCCCNC(=O)/C(C#N)=C/c1ccc(-c2ccc(S(=O)(=O)N3CCOCC3)cc2)o1 | -20% | 3% | -2% | 13µM*
Cc1cccc(NC(=O)C2CCCN(S(=O)(=O)c3c(C)nn(C)c3C)C2)n1 (stereo not given) | -11% | 5% | 1% | 12µM*
O=C(c1ccc2nc(Cc3cccc(Cl)c3)oc2c1)N1CCC[C@H]1CO | -1% | 11% | 4% | -26%
O=C(Nc1ccccc1-c1ccccc1)NC1CC2CCCC(C1)N2CCc1ccccc1 (stereo not given) | 5.2µM* | -1% | 10% | ?
O=C1N(Cc2cccc(Cl)c2)C[C@@H]2C[C@@H](c3ccccn3)N3CCC[C@@]123 | ? | 57% | 1% | ?
Cn1cnnc1SCc1ccc(C(=O)N=Nc2c(O)n(C)c3ccccc23)cc1 | ? | 3% | -1% | 10µM*
Cn1ncc(Br)c1C(=O)N/N=C/c1ccc(OS(=O)(=O)c2ccccc2)cc1 | 7% | 2% | -3% | -2%
COc1ccc(N2CC(C)Cn3c2nc2c3c(=O)n(Cc3ccc(C)cc3)c(=O)n2C)c(OC)c1 (stereo not given) | 4.7µM* | 1% | 0% | ?
c1cc2c(c(CC3CO3)c1CC1CO1)OCCOCCOCCOCCO2 (stereo not given) | nt | -10% | nt | nt
Cn1c(=O)n(C)c2cc(N3CCCCC3)c(NC(=O)c3cccc(Cl)c3)cc21 | 10µM* | 22% | 6% | ?
CCO[C@@H]1OC(C(=O)N2CCN(Cc3ccccc3)CC2)=C[C@H](c2ccc(C(F)(F)F)cc2)[C@H]1CCCO | ? | 47% | 0% | 15µM*
C[C@]1(OC(=O)/C=C/c2ccccc2)C[C@@H](O)[C@]2(O)C=CO[C@@H](O[C@@H]3O[C@H](CO)[C@@H](O)[C@H](O)[C@H]3O)[C@@H]21 | 5% | -5% | nt | 22%
COc1ccc(C(=O)Nc2ccc3ccccc3c2)cc1OC | 116% | -3% | 1% | 61%
CCN(CC)C(=O)c1ccc(NC(=O)c2cn(-c3ccccc3)nc2-c2ccc(OC)cc2)cc1 | ? | -2% | -5% | 7.4µM*
CCc1ccc(CNC(=O)C2CCN(S(=O)(=O)N3CCCC3)CC2)cc1 | 14% | 8% | -2% | -34%
CCOC(=O)c1c[nH]c2c(C)cc(C)cc2c1=O | 5.2µM* | -19% | 0% | 10%
COC(=O)c1ccc(OCC(O)Cn2nnc3ccccc32)cc1 (stereo not given) | 59% | -4% | 3% | ?
SMILES | Pf growth 48h | AMA1-RON2 inh | SARS PLP yeast | Pf growth 96h
CCOC(=O)N1CCC(NC(=O)c2cc3c(-c4cccc(OC)c4)nn(C)c3s2)CC1 | 9.3µM* | 12% | -6% | nt
COc1ccc2[nH]cc(C(=O)CCl)c2c1 | 7% | -10% | 0% | -5%
Cc1ccc(CSc2ccc3nnc(-c4ccccn4)n3n2)cc1 | 2.9µM* | -10% | 14% | 10µM*
Cc1cc(NCc2cccnc2)nc(N)n1 | -5% | -3% | 1% | 3%
COc1cc(/C=C2\CC/C(=C\c3cc(OC)c(OC)c(OC)c3)C2=O)cc(OC)c1OC | 2.6µM* | -12% | 3% | 2.1µM*
O=C(c1cnn2c(C(F)F)cc(-c3ccccc3)nc12)N1CCN(Cc2ccc3c(c2)OCO3)CC1 | 4.7µM* | -25% | -12% | ?
COC(=O)CCCC1=CC2=CC(=O)C(C)(OC(=O)c3cccs3)C(=O)C2=CN1CCc1ccccn1 (stereo not given) | ? | 7% | 1% | ?
COc1ccc(C(C)=O)cc1CSc1nc2cc(C(=O)O)ccc2c(=O)n1Cc1ccccc1 | -1% | -9% | 15% | -32%
O=C(N/N=C\c1ccccc1OCc1ccccc1)c1ccco1 | 8.3µM* | 23% | -25% | ?
C=CCn1c(=O)c2ccc(C(=O)NCc3ccccc3)cc2n(Cc2ccccc2Cl)c1=O | 16% | 9% | -12% | 0%
Brc1ccccc1-c1nnc(-c2cccnc2)o1 | 85% | -10% | -7% | 2%
CC(NC(=O)c1ccc(Br)o1)C1CC2CCC1C2 (stereo not given) | -8% | 6% | -1% | 1µM*
CC(Oc1ccccc1)C(=O)Nc1nnc(S(=O)(=O)Nc2ccccc2)s1 (stereo not given) | 39% | 24% | 3% | 111%
CC(C)C[C@H](NC(=O)c1nc[nH]c1C(=O)NCCCCCNC(=O)OC(C)(C)C)C(=O)OCc1ccccc1 | ? | 119% | -1% | 9.3µM*
CC[C@@]12C(=O)N(c3ccccc3)C(=O)N1[C@H](c1cccc(C)c1)[C@@H]1C(=O)N(Cc3ccccc3)C(=O)[C@@H]12 | ? | 13% | -1% | 6.6µM*
Cc1cc(S(=O)(=O)Nc2ccc(C(=O)N3CCN(C(=O)c4ccco4)CC3)cc2)ccc1F | nt | -1% | -13% | ?
Cc1ccc(S(=O)(=O)N2CCN(C(=S)NCc3ccc4c(c3)OCO4)CC2)cc1 | 1.9µM* | -18% | -1% | ?
CC(=O)c1cc2c(ccc3ccccc32)oc1=O | 10% | -5% | 0% | 2.3µM*
CC(CCc1ccccc1)NCC(O)c1ccc(O)c(C(N)=O)c1 (stereo not given) | 13µM* | 6% | -2% | ?
CCOC(=O)[C@H]1[C@H]2COc3cc(OC)ccc3[C@@H]2N2C(=O)c3cc(C)ccc3NC(=O)[C@@]12C | 4.7µM* | -4% | 4% | 2.3µM*
CC1CCC(C(C)C)C(OCC[N+](C)(C)C)C1 (stereo not given) | 3.7µM* | 2% | 2% | 15%
O=C(NCC1(N2CCOCC2)CCCCC1)c1cccc(S(=O)(=O)N2CCc3ccccc3C2)c1 | 8.3µM* | -11% | 0% | ?
CCOc1ccc2nc(N(Cc3ccccc3)C(=O)CCNC(C)=O)sc2c1 | -28% | 1% | 2% | ?
C=CCOc1ccccc1CN1CCC(n2nccc2NC(=O)C2CC2)CC1 | 0% | -18% | -7% | -22%
CCOC(=O)c1c(-c2ccc(C)o2)csc1NC(=O)CN1CCCCC1 | ? | -5% | -3% | ?
O=C(CN1CC[n+]2c(-c3cccs3)csc21)c1ccc(-c2ccccc2)cc1 | 13µM* | 38% | 0% | ?
COc1ccc(NC(=O)CSc2nc3[nH]c(=O)cc(O)c3s2)c(OC)c1 | 10µM* | 0% | 1% | 1%
O=C(c1cccc(Cl)c1)N1CCC(=O)N(C(COCc2cccc(Cl)c2)Cc2ccccc2)CC1 (stereo not given) | ? | -5% | 6% | 13µM*

Bioassay records from PubChem BioAssay.
